Laboratory results reported in article PMC7862700, “An all-to-all approach to the identification of sequence-specific readers for epigenetic DNA modifications on cytosine”.

How the values were obtained:
Test in all cases: DAPPL (digital affinity profiling via proximity ligation, sequencing); 10 mM Tris-HCl pH 7.5, 50 mM NaCl, 1 mM DTT, 4% glycerol, room temperature, 30 min; GST-TFs on glutathione beads, 16-mer random dsDNA library, 0.1% formaldehyde crosslink after washing; high values mean tight binding
FLI1 = target: T1, FLI1 (Homo sapiens, UniProt Q01543 1-452); conditions: protein: recombinant; tags: N-terminal GST; dsDNA, one strand shown
T1 sequence: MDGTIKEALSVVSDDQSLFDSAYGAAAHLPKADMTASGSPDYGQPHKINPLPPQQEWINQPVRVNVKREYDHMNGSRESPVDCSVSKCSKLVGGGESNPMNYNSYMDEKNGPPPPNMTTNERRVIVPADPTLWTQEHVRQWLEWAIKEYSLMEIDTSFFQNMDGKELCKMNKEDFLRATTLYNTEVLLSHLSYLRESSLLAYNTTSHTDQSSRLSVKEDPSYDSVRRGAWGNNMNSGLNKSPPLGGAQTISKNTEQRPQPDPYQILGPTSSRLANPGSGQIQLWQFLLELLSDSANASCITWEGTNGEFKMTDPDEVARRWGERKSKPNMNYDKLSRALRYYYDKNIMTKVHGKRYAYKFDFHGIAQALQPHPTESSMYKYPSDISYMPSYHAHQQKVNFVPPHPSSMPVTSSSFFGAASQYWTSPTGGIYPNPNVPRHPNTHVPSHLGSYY
How it was run: (§1)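 In yeast, human transcription factors were expressed with a GST fusion, then pulled down on glutathione beads and given DNA barcodes. Pooled with a tag-only sample, they were exposed to 200 nmole of a 16-mer random double-stranded DNA library (Tris/NaCl/DTT/glycerol buffer, room temperature, 30 min), washed, crosslinked with 0.1% formaldehyde, proximity-ligated using BsaI/T4 ligase for 1 h at 37 °C, PCR-amplified and read on an Illumina NextSeq500. Each hexamer's frequency of reads for a factor, divided by the matching frequency for the tag-only sample, gives the binding signal.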

ELK1 = target: T2, ELK1 (Homo sapiens, UniProt P19419 1-428); conditions: protein: recombinant; tags: N-terminal GST; dsDNA, one strand shown
T2 sequence: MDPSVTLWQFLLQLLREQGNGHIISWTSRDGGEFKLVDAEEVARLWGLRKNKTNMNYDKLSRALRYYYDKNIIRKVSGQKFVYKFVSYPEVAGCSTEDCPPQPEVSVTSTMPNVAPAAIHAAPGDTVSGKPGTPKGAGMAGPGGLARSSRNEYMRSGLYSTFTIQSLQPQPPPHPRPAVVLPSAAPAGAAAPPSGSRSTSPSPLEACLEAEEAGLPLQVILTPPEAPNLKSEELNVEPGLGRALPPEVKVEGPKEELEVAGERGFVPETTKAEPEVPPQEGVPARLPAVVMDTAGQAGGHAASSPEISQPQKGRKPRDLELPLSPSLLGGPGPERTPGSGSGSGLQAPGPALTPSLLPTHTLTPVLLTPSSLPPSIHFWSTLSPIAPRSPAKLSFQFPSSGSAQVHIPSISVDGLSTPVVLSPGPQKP
How it was run: as §1

GABPA = target: T3, GABPA (Homo sapiens, UniProt Q06546 1-454); conditions: protein: recombinant; tags: N-terminal GST; dsDNA, one strand shown
T3 sequence: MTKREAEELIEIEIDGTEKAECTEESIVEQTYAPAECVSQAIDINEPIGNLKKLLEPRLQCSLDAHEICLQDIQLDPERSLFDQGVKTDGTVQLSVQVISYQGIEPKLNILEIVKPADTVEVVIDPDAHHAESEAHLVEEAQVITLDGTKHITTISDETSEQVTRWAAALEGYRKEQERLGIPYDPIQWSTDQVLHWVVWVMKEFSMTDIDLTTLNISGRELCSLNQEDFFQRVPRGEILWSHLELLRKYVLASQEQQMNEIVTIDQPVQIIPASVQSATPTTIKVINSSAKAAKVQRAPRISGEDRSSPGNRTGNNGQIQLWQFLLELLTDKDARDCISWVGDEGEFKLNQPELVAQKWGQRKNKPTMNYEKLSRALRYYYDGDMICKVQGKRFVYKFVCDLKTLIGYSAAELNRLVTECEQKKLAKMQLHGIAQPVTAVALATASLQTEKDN
How it was run: as §1

ERG = target: T4, ERG (Homo sapiens, UniProt P11308 1-479); conditions: protein: recombinant; tags: N-terminal GST; dsDNA, one strand shown
T4 sequence: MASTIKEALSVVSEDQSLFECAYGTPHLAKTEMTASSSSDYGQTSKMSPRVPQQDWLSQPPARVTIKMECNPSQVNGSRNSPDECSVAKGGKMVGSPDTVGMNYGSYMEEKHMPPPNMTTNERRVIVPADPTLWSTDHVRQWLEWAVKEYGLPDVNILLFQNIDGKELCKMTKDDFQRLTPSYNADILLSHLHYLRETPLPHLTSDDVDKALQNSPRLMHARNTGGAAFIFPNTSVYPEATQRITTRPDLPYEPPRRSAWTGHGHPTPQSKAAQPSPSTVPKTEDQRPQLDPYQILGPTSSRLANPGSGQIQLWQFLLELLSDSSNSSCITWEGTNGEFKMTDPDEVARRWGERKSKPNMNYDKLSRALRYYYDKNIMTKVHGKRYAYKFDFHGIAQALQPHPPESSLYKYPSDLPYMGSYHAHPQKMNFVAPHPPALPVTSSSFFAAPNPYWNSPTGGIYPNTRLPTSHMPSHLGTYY
How it was run: as §1

ELF1 = ELF1 (Homo sapiens, UniProt P32519 1-619); conditions: protein: recombinant; tags: N-terminal GST; dsDNA, one strand shown
Chain of ELF1 (P32519 whole entry): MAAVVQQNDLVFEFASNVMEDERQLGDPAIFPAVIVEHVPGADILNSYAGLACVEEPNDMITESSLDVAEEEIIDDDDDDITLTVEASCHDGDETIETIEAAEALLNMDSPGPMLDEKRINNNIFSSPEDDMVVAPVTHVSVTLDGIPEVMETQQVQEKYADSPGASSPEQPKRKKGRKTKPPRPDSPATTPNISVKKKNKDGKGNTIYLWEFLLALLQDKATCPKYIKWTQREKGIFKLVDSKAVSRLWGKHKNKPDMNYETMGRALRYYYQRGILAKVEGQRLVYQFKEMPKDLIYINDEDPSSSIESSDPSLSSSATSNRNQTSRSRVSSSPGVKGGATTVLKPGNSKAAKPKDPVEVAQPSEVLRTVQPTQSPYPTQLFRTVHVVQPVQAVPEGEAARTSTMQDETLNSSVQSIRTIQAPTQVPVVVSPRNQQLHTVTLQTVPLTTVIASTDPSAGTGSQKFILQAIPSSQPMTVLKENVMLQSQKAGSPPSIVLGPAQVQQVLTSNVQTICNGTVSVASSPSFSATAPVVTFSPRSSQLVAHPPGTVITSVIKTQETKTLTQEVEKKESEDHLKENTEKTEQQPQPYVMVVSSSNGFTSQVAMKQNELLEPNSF
How it was run: as §1

EHF = target: T5, EHF (Homo sapiens, UniProt Q9NZC4 1-300); conditions: protein: recombinant; tags: N-terminal GST; dsDNA, one strand shown
T5 sequence: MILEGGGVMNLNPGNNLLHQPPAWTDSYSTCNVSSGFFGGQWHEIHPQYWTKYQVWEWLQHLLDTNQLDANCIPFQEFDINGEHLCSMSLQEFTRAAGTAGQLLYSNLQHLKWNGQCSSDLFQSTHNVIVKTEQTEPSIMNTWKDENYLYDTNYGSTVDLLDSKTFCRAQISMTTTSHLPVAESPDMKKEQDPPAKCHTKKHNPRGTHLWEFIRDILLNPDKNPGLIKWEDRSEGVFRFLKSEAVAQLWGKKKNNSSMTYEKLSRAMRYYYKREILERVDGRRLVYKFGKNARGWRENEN
How it was run: as §1

SPI1 = SPI1 (Homo sapiens, UniProt P17947 1-270); conditions: protein: recombinant; tags: N-terminal GST; dsDNA, one strand shown
How it was run: as §1

SPIB = SPIB (Homo sapiens, UniProt Q01892 1-262); conditions: protein: recombinant; tags: N-terminal GST; dsDNA, one strand shown
Chain of SPIB (Q01892 whole entry): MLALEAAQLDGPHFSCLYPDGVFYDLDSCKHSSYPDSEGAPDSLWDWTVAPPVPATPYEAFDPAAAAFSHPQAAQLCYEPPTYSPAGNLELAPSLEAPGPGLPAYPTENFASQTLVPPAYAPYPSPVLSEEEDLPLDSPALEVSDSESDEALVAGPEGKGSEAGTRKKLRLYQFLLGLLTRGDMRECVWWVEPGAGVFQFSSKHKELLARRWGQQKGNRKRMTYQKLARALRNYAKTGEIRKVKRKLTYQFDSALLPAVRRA
How it was run: as §1

ELK3 = target: T6, ELK3 (Homo sapiens, UniProt P41970 1-407); conditions: protein: recombinant; tags: N-terminal GST; dsDNA, one strand shown
T6 sequence: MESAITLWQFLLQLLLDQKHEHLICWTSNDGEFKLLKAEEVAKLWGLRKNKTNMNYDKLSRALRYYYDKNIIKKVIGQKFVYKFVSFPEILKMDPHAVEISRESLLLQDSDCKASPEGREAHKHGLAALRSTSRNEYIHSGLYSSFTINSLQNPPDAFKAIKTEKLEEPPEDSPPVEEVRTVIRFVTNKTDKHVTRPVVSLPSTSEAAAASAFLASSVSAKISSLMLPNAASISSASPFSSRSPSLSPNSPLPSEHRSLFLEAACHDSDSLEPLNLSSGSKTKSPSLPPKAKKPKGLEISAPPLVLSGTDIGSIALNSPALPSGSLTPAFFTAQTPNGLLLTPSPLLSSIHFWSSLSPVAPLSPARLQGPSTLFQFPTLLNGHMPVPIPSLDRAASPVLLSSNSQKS
How it was run: as §1

FEV = target: T7, FEV (Homo sapiens, UniProt Q99581 1-238); conditions: protein: recombinant; tags: N-terminal GST; dsDNA, one strand shown
T7 sequence: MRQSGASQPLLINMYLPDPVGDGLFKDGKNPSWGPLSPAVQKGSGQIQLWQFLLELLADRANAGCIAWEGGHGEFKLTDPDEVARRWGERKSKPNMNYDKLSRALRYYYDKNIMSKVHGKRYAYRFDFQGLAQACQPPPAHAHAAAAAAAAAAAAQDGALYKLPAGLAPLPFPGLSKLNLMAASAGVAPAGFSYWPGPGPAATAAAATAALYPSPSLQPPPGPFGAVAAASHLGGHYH
How it was run: as §1

ETV5 = ETV5 (Homo sapiens, UniProt P41161 1-510); conditions: protein: recombinant; tags: N-terminal GST; dsDNA, one strand shown
Chain of ETV5 (P41161 whole entry): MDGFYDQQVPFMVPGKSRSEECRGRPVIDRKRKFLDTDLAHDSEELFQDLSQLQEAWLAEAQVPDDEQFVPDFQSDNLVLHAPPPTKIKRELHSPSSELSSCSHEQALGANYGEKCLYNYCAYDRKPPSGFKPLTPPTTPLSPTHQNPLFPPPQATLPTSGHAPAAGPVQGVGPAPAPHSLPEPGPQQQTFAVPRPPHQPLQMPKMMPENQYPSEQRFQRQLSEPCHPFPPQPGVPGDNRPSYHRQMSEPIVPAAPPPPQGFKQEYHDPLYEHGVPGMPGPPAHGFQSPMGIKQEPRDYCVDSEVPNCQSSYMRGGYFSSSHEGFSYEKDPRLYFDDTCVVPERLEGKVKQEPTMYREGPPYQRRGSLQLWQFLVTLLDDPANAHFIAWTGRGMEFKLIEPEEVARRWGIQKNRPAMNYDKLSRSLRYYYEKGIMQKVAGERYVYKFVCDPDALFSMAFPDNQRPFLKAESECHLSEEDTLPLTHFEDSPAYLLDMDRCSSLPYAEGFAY
How it was run: as §1

HSF1 = HSF1 (Homo sapiens, UniProt Q00613 1-529); conditions: protein: recombinant; tags: N-terminal GST; chain copies: 3; dsDNA, one strand shown
Chain of HSF1 (Q00613 whole entry): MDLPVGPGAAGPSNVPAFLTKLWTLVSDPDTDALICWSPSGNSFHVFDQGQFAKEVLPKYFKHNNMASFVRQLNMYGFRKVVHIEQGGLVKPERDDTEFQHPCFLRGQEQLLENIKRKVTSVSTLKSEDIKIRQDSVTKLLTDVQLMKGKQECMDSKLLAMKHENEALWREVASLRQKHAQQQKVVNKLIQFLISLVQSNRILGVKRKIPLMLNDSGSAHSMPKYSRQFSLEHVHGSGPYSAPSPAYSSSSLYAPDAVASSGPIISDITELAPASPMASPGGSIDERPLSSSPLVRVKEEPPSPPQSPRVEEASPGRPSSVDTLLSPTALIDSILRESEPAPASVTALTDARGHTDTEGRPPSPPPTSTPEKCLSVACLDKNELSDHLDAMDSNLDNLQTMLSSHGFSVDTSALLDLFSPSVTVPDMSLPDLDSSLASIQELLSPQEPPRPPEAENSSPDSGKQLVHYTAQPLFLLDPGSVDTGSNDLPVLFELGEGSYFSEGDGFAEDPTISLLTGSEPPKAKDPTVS
How it was run: as §1

SPIC = target: T8, SPIC (Homo sapiens, UniProt Q8N5J4 1-248); conditions: protein: recombinant; tags: N-terminal GST; dsDNA, one strand shown
T8 sequence: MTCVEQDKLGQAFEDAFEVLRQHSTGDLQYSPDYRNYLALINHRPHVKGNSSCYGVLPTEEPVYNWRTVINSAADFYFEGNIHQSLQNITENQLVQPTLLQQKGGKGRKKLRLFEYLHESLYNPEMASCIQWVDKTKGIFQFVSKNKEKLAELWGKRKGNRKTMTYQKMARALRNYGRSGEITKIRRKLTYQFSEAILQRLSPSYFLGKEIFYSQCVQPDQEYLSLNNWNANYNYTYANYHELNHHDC
How it was run: as §1

ELF4 = ELF4 (Homo sapiens, UniProt Q99607 1-663); conditions: protein: recombinant; tags: N-terminal GST; dsDNA, one strand shown
Chain of ELF4 (Q99607 whole entry): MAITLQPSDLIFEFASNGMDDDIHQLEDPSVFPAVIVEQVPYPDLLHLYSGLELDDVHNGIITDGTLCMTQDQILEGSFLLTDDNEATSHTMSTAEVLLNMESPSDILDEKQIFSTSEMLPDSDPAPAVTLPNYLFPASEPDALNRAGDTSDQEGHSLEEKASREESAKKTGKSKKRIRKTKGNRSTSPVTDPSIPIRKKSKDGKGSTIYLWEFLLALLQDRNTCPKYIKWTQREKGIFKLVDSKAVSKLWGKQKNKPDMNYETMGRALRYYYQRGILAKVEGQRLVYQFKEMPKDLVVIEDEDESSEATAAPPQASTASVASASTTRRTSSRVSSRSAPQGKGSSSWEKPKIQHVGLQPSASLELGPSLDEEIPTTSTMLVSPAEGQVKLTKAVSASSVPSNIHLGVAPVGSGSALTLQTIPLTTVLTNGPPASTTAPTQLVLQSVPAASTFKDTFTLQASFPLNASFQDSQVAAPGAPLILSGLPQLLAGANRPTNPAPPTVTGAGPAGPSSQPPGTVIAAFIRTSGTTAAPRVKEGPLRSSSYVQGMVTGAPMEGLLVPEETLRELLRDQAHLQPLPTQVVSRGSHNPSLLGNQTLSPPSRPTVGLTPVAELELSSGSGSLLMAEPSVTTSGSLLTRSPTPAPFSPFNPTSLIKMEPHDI
How it was run: as §1

ELK4 = target: T9, ELK4 (Homo sapiens, UniProt P28324-2 1-405); conditions: protein: recombinant; tags: N-terminal GST; dsDNA, one strand shown
T9 sequence: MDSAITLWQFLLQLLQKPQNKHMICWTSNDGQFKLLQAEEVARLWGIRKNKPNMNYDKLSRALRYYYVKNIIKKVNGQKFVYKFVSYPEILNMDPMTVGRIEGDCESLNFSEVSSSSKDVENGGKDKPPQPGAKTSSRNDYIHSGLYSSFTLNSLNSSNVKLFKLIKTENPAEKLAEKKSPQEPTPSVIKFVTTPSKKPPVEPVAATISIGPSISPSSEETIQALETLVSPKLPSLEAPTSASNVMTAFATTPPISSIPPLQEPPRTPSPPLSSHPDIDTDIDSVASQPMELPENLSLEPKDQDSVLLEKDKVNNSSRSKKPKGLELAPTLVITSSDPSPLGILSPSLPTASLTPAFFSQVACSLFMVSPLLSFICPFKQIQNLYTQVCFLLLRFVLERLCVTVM
How it was run: as §1

ETV2 = target: T10, ETV2 (Homo sapiens, UniProt O00321 1-342); conditions: protein: recombinant; tags: N-terminal GST; dsDNA, one strand shown
T10 sequence: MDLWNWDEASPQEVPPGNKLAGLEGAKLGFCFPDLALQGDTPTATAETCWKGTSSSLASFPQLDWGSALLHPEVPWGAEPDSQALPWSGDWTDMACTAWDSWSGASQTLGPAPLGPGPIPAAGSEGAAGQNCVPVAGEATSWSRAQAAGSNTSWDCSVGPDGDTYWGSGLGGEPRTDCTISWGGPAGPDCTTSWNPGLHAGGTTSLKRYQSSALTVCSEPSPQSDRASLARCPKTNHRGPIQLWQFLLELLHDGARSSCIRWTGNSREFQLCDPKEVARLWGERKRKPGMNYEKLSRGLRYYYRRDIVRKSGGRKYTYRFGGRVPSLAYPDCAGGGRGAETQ
How it was run: as §1

ELF3 = target: T11, ELF3 (Homo sapiens, UniProt P78545 1-371); conditions: protein: recombinant; tags: N-terminal GST; dsDNA, one strand shown
T11 sequence: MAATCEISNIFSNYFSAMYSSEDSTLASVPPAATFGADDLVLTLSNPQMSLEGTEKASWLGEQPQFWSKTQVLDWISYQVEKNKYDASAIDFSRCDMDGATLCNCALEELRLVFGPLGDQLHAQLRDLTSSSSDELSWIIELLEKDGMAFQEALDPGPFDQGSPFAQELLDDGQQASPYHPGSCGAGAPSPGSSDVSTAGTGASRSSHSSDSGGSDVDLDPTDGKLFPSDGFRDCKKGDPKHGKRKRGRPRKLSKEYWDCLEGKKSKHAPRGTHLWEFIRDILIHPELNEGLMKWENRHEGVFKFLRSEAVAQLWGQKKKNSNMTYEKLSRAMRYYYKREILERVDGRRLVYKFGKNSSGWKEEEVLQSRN
How it was run: as §1

CRX = CRX (Homo sapiens, UniProt O43186 1-299); conditions: protein: recombinant; tags: N-terminal GST; dsDNA, one strand shown
Chain of CRX (O43186 whole entry): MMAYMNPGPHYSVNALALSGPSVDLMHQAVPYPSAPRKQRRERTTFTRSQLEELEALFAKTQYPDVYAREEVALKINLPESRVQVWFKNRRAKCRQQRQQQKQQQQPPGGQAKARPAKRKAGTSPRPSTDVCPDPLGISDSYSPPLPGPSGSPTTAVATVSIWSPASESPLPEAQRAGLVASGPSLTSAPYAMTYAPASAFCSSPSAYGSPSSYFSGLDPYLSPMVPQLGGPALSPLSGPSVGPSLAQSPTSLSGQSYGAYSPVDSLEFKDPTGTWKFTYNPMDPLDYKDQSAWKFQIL
How it was run: as §1

ETV1 = ETV1 (Homo sapiens, UniProt P50549 1-477); conditions: protein: recombinant; tags: N-terminal GST; dsDNA, one strand shown
Chain of ETV1 (P50549 whole entry): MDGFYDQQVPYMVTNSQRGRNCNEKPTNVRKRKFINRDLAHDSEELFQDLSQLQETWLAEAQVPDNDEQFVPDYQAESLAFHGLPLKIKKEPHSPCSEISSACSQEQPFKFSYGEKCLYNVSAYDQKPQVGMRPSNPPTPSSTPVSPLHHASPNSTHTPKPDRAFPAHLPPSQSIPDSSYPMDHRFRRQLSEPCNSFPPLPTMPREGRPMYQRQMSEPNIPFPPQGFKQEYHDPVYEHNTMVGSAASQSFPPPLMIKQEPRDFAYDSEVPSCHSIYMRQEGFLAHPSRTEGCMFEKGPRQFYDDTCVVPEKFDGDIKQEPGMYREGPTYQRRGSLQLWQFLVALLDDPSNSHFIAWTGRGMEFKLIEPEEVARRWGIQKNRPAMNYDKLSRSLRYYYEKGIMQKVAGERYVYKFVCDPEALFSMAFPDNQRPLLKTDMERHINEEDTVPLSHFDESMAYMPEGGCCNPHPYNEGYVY
How it was run: as §1

Which results are given for AATACA?
binding signal (FLI1): 1.28 fold enrichment (6-mer frequency, TF over GST control); binding signal (ELK1): 1.3 fold enrichment (6-mer frequency, TF over GST control); binding signal (GABPA): 1.38 fold enrichment (6-mer frequency, TF over GST control); binding signal (ERG): 1.33 fold enrichment (6-mer frequency, TF over GST control); binding signal (ELF1): 1.35 fold enrichment (6-mer frequency, TF over GST control); binding signal (EHF): 1.3 fold enrichment (6-mer frequency, TF over GST control); binding signal (SPI1): 1.28 fold enrichment (6-mer frequency, TF over GST control); binding signal (SPIB): 1.31 fold enrichment (6-mer frequency, TF over GST control); binding signal (ELK3): 1.27 fold enrichment (6-mer frequency, TF over GST control); binding signal (FEV): 1.38 fold enrichment (6-mer frequency, TF over GST control); binding signal (ETV5): 1.33 fold enrichment (6-mer frequency, TF over GST control); binding signal (HSF1): 1.25 fold enrichment (6-mer frequency, TF over GST control); binding signal (SPIC): 1.21 fold enrichment (6-mer frequency, TF over GST control); binding signal (ELF4): 1.3 fold enrichment (6-mer frequency, TF over GST control); binding signal (ELK4): 1.29 fold enrichment (6-mer frequency, TF over GST control); binding signal (ETV2): 1.45 fold enrichment (6-mer frequency, TF over GST control); binding signal (ELF3): 1.18 fold enrichment (6-mer frequency, TF over GST control); binding signal (CRX): 1.33 fold enrichment (6-mer frequency, TF over GST control); binding signal (ETV1): 1.31 fold enrichment (6-mer frequency, TF over GST control)
